# Most compounds without a hit are left out; they make up all but 3.8% or so of the library.
# Mdm2 MdmX PPI: human Mdm2/MdmX binding inhibition | O15151+Q00987 | SaOS-2 split-luciferase Mdm2/MdmX complementation, luminescence | inhibition, % at 8 µM | AID 485346 | 330,000 tested, 3% active;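 active means inhibition of at least 50% at 8 µM in the primary screen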
# Target sequence (O15151 whole entry, looked up): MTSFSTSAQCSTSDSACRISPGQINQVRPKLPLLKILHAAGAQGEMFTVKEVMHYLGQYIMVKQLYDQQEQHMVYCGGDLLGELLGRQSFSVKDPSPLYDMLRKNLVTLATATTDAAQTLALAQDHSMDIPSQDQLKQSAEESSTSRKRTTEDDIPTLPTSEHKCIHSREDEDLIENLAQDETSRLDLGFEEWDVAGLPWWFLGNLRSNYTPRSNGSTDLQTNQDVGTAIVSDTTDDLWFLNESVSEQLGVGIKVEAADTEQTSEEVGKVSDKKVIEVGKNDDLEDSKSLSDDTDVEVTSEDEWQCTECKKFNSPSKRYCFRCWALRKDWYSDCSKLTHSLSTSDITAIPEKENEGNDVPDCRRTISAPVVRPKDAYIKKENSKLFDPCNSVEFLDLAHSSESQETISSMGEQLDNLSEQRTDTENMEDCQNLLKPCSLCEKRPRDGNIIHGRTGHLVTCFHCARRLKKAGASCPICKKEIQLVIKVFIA
# Target sequence (Q00987 whole entry, looked up): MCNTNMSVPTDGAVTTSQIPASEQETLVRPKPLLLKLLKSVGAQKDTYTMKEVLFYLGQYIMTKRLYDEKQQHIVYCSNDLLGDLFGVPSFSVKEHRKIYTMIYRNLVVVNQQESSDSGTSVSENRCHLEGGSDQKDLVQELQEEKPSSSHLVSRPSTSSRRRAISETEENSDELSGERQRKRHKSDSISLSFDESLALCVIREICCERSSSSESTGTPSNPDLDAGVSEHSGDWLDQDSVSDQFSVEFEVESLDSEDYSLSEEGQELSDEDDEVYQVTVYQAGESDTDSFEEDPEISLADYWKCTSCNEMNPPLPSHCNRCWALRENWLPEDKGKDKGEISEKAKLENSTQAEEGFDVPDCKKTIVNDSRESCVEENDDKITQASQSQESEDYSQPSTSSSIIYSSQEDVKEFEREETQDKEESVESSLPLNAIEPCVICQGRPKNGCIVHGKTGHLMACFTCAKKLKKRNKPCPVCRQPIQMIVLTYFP
# 697 NFkB inh: lowers PMA/ionomycin-induced NF-kB signal in 697 B cells | 697 B-cell NF-kB luciferase reporter, 16 h | inhibition, % at 4 µM | 330,000 tested, 0.33% active; in the data active means inhibition above about 35%
# Shn3 3UTR inh: reduces Shn3 3'UTR luciferase signal in osteoblasts. 360,000 tested, 0.52% active. Clone20 osteoblast Shn3 3'UTR firefly luciferase, 24 h. AID 588674. inhibition, % at 12.5 µM;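 active means mean inhibition of at least 75% with every replicate also reaching 75%; inconclusive means mean inhibition at least 75% but some replicate below; inactive means mean inhibition below 75%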;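 further: 0% = median of neutral control wells and 100% = pilot-screen positive control compound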
# Jurkat NFkB inh: lowers PMA/ionomycin-induced NF-kB signal in Jurkat cells | PMA/ionomycin-induced NF-kB luciferase reporter, luminescence | 330,000 tested, 0.53% active | AID 435003 | inhibition, % at 4 µM; in the data active means inhibition above about 50%
# Gli-Sufu block: blocks Gli-Sufu signaling in a luciferase reporter; Sufu-KO-LIGHT fibroblasts, Gli luciferase reporter luminescence; inhibition, % at 5 µM; 340,000 tested, 0.74% active;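 active means inhibition above about 55%, limit read from the data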;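 further: 0% = DMSO-treated cells and 100% = wells with medium but no cells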
# * = called active by the depositor; u = inconclusive; x = no result shown.
SMILES,Mdm2 MdmX PPI,697 NFkB inh,Shn3 3UTR inh,Jurkat NFkB inh,Gli-Sufu block
O=C(N/N=C(\c1ccccc1)c1ccccn1)c1ccccc1Cl,40,-16,95*,45,53
COc1cccc(N(C(=O)CCl)C(C(=O)NCCc2ccccc2)c2cccs2)c1 (centres undefined),x,x,37,x,93*
CCO[C@@H]1OC(C(=O)NC2CC2)=C[C@H](c2coc3ccccc3c2=O)[C@H]1CCCO,15,-1,92*,11,4
CN1/C(=C\C(=O)C(F)F)C(C)(C)c2ccccc21,8,-14,1,-10,17
CC1CCC2(CC1)NC(=O)N(CC(=O)N1CCN(c3ccccc3)CC1)C2=O (centres undefined),4,6,5,-19,0
Cc1nc2c(=O)n(C)c(=O)n(C)c2nc1Cl,x,x,97*,x,5
CC1=NN(c2ccc(C(=O)O)cc2)C(=O)/C1=C/c1ccc(-c2ccccc2F)o1,9,-9,-17,3,x
C/C(=N\NC(=O)C(C)Sc1ccccc1)c1ccc([N+](=O)[O-])cc1 (centres undefined),-9,0,28,7,31
Cc1cccc(N2CCN(C(=O)CSCc3c(C)noc3C)CC2)c1C,11,-29,85*,21,40
CCN(c1ccccc1)S(=O)(=O)c1ccc(Cl)c(NC(=O)CSc2ncn[nH]2)c1,36,17,6,7,0
COc1cccc2sc(=NC(=O)CS(=O)(=O)c3ccccc3)n(C)c12,x,x,30,x,x
CC(C)(C)C(=O)Cn1ncc(Br)c(Br)c1=O,x,x,89*,x,4
O=[N+]([O-])c1cc(O)c2ncccc2c1,44,-7,x,-5,67*
CCCCCCCC/C=C\CCCCCCCC(=O)NCCc1ccc(O)c(O)c1,48,-80,91*,22,57*
Oc1c(Br)cc(Br)cc1/C=N/Nc1ccc(Cl)nn1,x,x,95*,x,90*
CCC(C)Sc1cc(-c2nc3ccc(C)cn3c2NCc2ccccc2)ccc1OC (centres undefined),x,x,97*,x,66*
Cc1c(C(=O)N(Cc2cccc(Br)c2)C2CCS(=O)(=O)C2)oc2ccccc12 (centres undefined),15,-40,86*,-17,-18
CN(C)CC1CC/C(=C\c2ccc(O)cc2)C1=O (centres undefined),x,x,90*,x,-9
CCN(CC)CC(C)(C)C(=O)/C=C/c1ccc(/C=C/C(=O)C(C)(C)CN(CC)CC)cc1,x,x,98*,x,37
CC(C)c1ccc(NC(=O)Nc2nc(C(N)C3CCCCC3)cs2)cc1 (centres undefined),x,x,97*,x,x
O=C(COC(=O)c1cc(S(=O)(=O)N2CCOCC2)ccc1F)NCc1ccc2c(c1)OCO2,-8,4,-5,9,-1
COc1cc(CN2CCN(CC#Cc3ccccc3)CC2CCO)cc(OC)c1 (centres undefined),10,0,2,-2,57*
CC(C)c1ccc(NC(=O)Nc2nc(C(N)CCc3ccccc3)cs2)cc1 (centres undefined),x,x,97*,x,x
C[C@H](CO)N1C[C@H](C)[C@@H](CN(C)Cc2ccncc2)Oc2ccc(NC(=O)Cn3cnnn3)cc2C1=O,2,10,-12,9,-5
Cc1ccc(-c2c(C)nn3c(N4CCOCC4)cc(C)nc23)cc1,2,-19,-17,-8,56*
SMILES,Mdm2 MdmX PPI,697 NFkB inh,Shn3 3UTR inh,Jurkat NFkB inh,Gli-Sufu block
On1c(-c2ccc(Cl)cc2)nc2ccccc21,-14,-44,-44,-29,-7
CCOC(=O)CCCCCNC(=O)c1ccc(F)cc1F,3,7,2,-5,-8
Cc1cccc(C(=O)NNC(=O)c2ccccc2Br)c1,-7,-7,3,-12,-10
COc1ccc(S(=O)(=O)N2CCCCC2)cc1NC(=O)c1ccc(OC)c(OC)c1,21,26,8,-5,-6
Cc1ccccc1NC(=O)c1ccc(OCc2c(C)noc2C)cc1,-4,9,22,5,2
CNC(=S)NN=C(C)CCCC(C)=NNC(=S)NC,x,x,-11,x,43
CC(C)Oc1cc(C(=O)N2CCC(N3CCCCC3)CC2)ccc1Nc1nnc(Cl)c(Nc2ccccc2S(C)(=O)=O)n1,x,x,3,x,8
Cc1ccc(NC(=O)c2ccc(Cl)c(N3C(=O)C=CC3=O)c2)cc1,-2,-51,92*,-24,10
COc1cccc(NC(=O)COC(=O)/C=C/c2c(C)nn(-c3ccccc3)c2C)c1,-3,-19,-49,1,-2
COc1cccc(NC(=S)NC2CC(C)CC(C)(C)C2)c1 (centres undefined),x,x,8,x,x
Cc1ccc(NC(=O)C2CCCC2)cc1Cl,23,-9,-26,3,-1
O=C(CS(=O)(=O)Cc1ccccc1)Nc1nc2c(s1)CCCC2,19,-7,-11,-5,-11
COc1cccc(CNc2nc(NCC3CC3)nc3ccsc23)c1,x,x,86*,x,x
COc1cccc(CNc2nc(NCC3CC3)nc3ccsc23)c1OC,x,x,82*,x,x
CC(NC(=O)Nc1ccc(Cl)cc1)c1ccccc1 (centres undefined),6,-13,-4,-10,4
CCOc1ccc(N(CC(=O)Nc2cc(Cl)ccc2C)S(C)(=O)=O)cc1,27,-11,2,13,0
CCOc1ccccc1C(=O)Nc1cc2c(cc1N1CCCC1)n(CC)c(=O)n2CC,29,-50,-46,-11,58*
O=C(Nc1ccc([N+](=O)[O-])cc1)Nc1nc(-c2ccc(Cl)s2)cs1,x,x,u,x,60*
CCOC(=O)c1cn(CC(=O)Nc2cccc(Cl)c2C)nn1,4,-8,95*,-3,1
Cc1ccc2c(Cl)cc(Cl)c(O)c2n1,x,x,66,x,59*
CC(C)C(=O)Nc1cc(S(=O)(=O)N2CCOCC2)ccc1N1CCCCC1,-11,-3,-8,-4,1
Cn1c2ccccc2c2ccc3c(c21)C(=O)C=CC3=O,x,x,94*,x,9
COc1ccc(CC(=O)OCC(=O)NCc2ccc3c(c2)OCO3)cc1OC,-1,-23,-13,-13,-2
COc1ccc(C)cc1NC(=O)c1cc(S(=O)(=O)N2CCCCC2)ccc1N1CCOCC1,28,11,5,-2,9
COCCn1c(SCC(=O)N2CCCC2)nc2c(c1=O)SCC2,x,x,7,x,x
O=C(Nc1ccc(N2CCN(C(=O)c3ccc(Cl)cc3)CC2)cc1)c1ccc([N+](=O)[O-])o1,x,x,98*,x,35
COc1ccc(/C=C/c2ccc3ccccc3[n+]2C)cc1OC,7,-25,92*,-26,-23
Cc1ccccc1CS(=O)(=O)c1ccc(C(=O)N2CCC(C)CC2)cc1[N+](=O)[O-],47,28,-4,-1,14
CCCNC(=O)N(C)C[C@H]1Oc2ncc(C#CCc3ccccc3)cc2C(=O)N([C@H](C)CO)C[C@H]1C,x,x,-7,x,x
Cc1ccc(-n2ncc3c(SCC(=O)NNC(=O)c4ccco4)ncnc32)cc1,-47,-26,-21,-48,-26

# Compound activity: PubChem BioAssay, several laboratories
